Measured values taken from PubChem BioAssay (EPA / NIEHS).
Where “and” joins values, the source holds several entries; their conditions need not be identical. Equal entries are not always repeated. Inconclusive results are not listed. A structure can be active in one record and inactive in another. Calls of active or inactive are those of the source. The calls were made as follows: active = hit-call score of the fitted dose curve at least 0.9, where 1 is the maximum; inconclusive = response in the unintended direction; inactive = score below 0.9.

Legend:
[1] = test system: chicken Androgen Receptor (AR), gene 422165; assay: ATG_chAR_XSP1: Attagene TRANS-FACTORIAL Multi-Species (XSP1) HepG2 Assay for chicken Androgen Receptor (AR) (AID 2283768)
Method in brief: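 Reporter mRNA read by RT-PCR with fluorescent labelling and capillary electrophoresis 24 h after chemical dosing of transiently transfected HepG2 cells. Chicken AR-Gal4 chimera, partially stimulated with 3 nM 6-alpha-fluorotestosterone; activity fitted upward relative to DMSO.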

[2] = test system: frog Estrogen Receptor (ESR2), gene 100174814; assay: ATG_frER2_XSP1: Attagene TRANS-FACTORIAL Multi-Species (XSP1) HepG2 Assay for frog Estrogen Receptor (ESR2) (AID 2283774)
Method in brief: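 Reporter mRNA from a multiplexed TRANS system, measured by RT-PCR with fluorescent labelling and capillary electrophoresis, 24 hours after chemical exposure. Human HepG2 liver cells carried exogenous frog ER-Gal4 chimera; medium included 3 nM 6-alpha-fluorotestosterone; increases versus DMSO analysed.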

[3] = ACEA_AR_antagonist_AUC_viability: ACEA Biosciences xCELLigence Real-Time Cell Analysis on Androgen Receptor Antagonism for Viability (AID 2283776);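 also: area under impedance growth curve at 80 h after dosing as viability; hits lower the growth signal relative to DMSO meaning cytotoxicity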
Method in brief: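 22Rv1 human prostate cancer cells were seeded on electrode plates, monitored overnight, then exposed to eight 1:4 dilutions from 100 uM final. Impedance-based growth kinetics at 80 h gave an AUC viability endpoint normalized to DMSO.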

[4] = molecular target: chicken Estrogen Receptor (ESR1), ESR1 (gene 396099) (UniProt P06212); assay: ATG_chERa_XSP1: Attagene TRANS-FACTORIAL Multi-Species (XSP1) HepG2 Assay for chicken Estrogen Receptor (ESR1) (AID 2283779)
Sequence of chicken Estrogen Receptor (ESR1), ESR1 (gene 396099) (P06212 whole entry, looked up, the tested form may be a part): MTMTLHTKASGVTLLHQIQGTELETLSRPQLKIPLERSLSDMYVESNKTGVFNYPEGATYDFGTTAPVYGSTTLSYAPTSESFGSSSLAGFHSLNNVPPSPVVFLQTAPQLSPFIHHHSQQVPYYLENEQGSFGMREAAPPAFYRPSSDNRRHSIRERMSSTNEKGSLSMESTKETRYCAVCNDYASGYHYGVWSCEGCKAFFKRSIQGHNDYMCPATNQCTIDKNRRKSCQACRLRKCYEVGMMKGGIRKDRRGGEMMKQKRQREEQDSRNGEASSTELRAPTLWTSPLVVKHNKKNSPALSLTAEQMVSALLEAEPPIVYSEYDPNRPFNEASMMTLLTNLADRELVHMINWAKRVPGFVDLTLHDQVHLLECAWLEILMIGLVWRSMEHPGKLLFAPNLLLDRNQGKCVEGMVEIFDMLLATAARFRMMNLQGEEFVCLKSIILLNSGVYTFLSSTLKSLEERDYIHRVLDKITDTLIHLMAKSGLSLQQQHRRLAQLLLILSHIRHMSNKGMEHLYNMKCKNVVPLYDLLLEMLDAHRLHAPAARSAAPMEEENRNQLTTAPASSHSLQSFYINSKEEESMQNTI
Method in brief: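 Trans-activation of an exogenous chicken ERα–Gal4 chimera read as reporter transcript (RT-PCR, fluorescent labeling, capillary electrophoresis) after 24 h compound exposure of transfected HepG2; medium held 3 nM 6-alpha-fluorotestosterone. Positive-direction fit against DMSO.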

AR (gene 367) = AR (gene 367) (UniProt P10275); assay: ACEA_AR_agonist_80hr: ACEA Biosciences xCELLigence Real-Time Cell Analysis on Androgen Receptor Agonism for Proliferation (AID 2283783);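 also: hits increase impedance growth signal above DMSO baseline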
Sequence of AR (gene 367) (P10275 whole entry, looked up): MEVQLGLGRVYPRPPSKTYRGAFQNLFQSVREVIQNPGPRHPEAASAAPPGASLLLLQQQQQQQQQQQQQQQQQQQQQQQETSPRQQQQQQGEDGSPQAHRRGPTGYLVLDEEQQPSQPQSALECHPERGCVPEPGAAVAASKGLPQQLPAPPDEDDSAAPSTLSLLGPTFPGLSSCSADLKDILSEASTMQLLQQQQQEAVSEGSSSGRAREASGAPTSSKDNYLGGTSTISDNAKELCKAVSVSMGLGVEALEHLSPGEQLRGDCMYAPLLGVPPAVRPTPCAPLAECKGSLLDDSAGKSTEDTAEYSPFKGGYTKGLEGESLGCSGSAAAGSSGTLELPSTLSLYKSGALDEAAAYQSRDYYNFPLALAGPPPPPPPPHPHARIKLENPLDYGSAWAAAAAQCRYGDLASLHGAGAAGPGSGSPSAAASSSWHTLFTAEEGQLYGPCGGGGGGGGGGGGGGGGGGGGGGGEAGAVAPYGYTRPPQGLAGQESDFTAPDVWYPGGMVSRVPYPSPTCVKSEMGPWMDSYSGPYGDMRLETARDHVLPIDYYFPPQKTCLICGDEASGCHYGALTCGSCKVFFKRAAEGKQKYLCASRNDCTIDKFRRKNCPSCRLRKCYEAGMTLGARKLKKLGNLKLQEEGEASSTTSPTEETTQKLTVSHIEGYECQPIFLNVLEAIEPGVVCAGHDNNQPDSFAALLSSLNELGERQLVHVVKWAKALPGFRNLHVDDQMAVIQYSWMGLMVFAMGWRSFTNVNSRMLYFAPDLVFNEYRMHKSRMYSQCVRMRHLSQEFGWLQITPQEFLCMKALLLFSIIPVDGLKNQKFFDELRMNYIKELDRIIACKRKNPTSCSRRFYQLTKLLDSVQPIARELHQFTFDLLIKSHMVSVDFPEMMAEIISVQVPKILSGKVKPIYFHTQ
Method in brief: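 Eight concentrations, 1:4 serial dilution from a 100 uM final top, in biological duplicate. Impedance-based real-time growth of 22Rv1 cells after overnight baseline, recorded hourly and read at 80 hours. Controls: testosterone, MG132, assay media.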

[5] = STM_H9_NormalizedViability: Cytotoxicity Assessment at 120 hours in the Stemina devTOX quickPredict H9 human embryonic stem cell (hESC)-based Assay (AID 2283784)
Method in brief: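 Viability of the cell layer was taken from live-cell protease cleavage of a fluorogenic substrate after compound exposure of undifferentiated H9 stem cells, with replenishment each 24h. Fluorescence was normalized to vehicle (0.1% DMSO).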

[6] = test system: zebrafish Estrogen Receptor (ESR2B), gene 317733; assay: ATG_zfER2b_XSP1: Attagene TRANS-FACTORIAL Multi-Species (XSP1) HepG2 Assay for zebrafish Estrogen Receptor (ESR2B) (AID 2283773)
Method in brief: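 Medium contained 3 nM 6-alpha-fluorotestosterone. Reporter mRNA induction by exogenous zebrafish ER2b-Gal4 chimera was read 24 h post-dose in transiently transfected HepG2 cells, using RT-PCR, fluorescent labelling, HpaI digestion and capillary electrophoresis.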

[7] = test system: frog Estrogen Receptor (ESR1), gene 398734; assay: ATG_frER1_XSP1: Attagene TRANS-FACTORIAL Multi-Species (XSP1) HepG2 Assay for frog Estrogen Receptor (ESR1) (AID 2283777)
Method in brief: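 HepG2 cells transiently transfected with GAL4-UAS reporter units and frog ER–Gal4 chimera were dosed for 24 h with 3 nM 6-alpha-fluorotestosterone present. Reporter mRNA was measured by RT-PCR and capillary electrophoresis; gain of signal fitted versus DMSO.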

[8] = ACEA_ER_AUC_viability: ACEA Biosciences xCELLigence Real-Time Cell Analysis on Estrogen Receptor Agonism for Viability (AID 2283782);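 also: hit means loss of impedance signal meaning reduced cell growth or viability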
Method in brief: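 Viability endpoint: reduced impedance area under the curve relative to DMSO, recorded by real-time electrode sensing over ~80 h of continuous exposure. Duplicate plates of T47D in hormone-depleted medium; eight concentrations, 1:4 dilutions, 100 uM maximum.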

[9] = molecular target: Luciferin 4-monooxygenase (Photinus pyralis) (UniProt P08659); assay: CCTE_Simmons_QuantiLum_inhib_2: CCTE's Firefly Luciferase Inhibition Assay, Simmons Lab (AID 2283767);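 as to AC50: potency for inhibitors that lower luciferase luminescence relative to DMSO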
Sequence of Luciferin 4-monooxygenase (Photinus pyralis) (P08659 whole entry, looked up): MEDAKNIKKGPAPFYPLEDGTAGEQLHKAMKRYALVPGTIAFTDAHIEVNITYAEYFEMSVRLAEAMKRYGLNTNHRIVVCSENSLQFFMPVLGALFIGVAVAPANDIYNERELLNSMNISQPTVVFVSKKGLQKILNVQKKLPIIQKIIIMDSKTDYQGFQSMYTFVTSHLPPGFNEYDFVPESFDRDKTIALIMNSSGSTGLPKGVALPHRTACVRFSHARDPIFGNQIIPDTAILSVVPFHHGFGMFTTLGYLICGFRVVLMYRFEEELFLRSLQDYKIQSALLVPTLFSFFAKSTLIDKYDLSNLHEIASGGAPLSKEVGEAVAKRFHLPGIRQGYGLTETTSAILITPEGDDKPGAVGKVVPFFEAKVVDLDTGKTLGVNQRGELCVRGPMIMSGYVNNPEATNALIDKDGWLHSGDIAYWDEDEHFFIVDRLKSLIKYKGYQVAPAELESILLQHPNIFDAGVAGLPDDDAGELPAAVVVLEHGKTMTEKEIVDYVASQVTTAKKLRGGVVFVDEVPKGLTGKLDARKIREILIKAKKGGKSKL
Method in brief: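 First, 5 ng purified luciferase in phosphate buffer with BSA is dispensed per well. Next, test chemicals (5 nM to 87.5 uM final, 0.5% DMSO) are added and incubated 30 min at 37C in darkness. Finally, luciferin reagent is injected and luminescence read kinetically.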

[10] = test system: frog Androgen Receptor (AR), gene 399456; assay: ATG_frAR_XSP1: Attagene TRANS-FACTORIAL Multi-Species (XSP1) HepG2 Assay for frog Androgen Receptor (AR) (AID 2283770)
[11] = molecular target: zebrafish Estrogen Receptor (ESR1), esr1 (gene 259252) (UniProt P57717); assay: ATG_zfER1_XSP1: Attagene TRANS-FACTORIAL Multi-Species (XSP1) HepG2 Assay for zebrafish Estrogen Receptor (ESR1) (AID 2283772)
Sequence of zebrafish Estrogen Receptor (ESR1), esr1 (gene 259252) (P57717 whole entry, looked up, the tested form may be a part): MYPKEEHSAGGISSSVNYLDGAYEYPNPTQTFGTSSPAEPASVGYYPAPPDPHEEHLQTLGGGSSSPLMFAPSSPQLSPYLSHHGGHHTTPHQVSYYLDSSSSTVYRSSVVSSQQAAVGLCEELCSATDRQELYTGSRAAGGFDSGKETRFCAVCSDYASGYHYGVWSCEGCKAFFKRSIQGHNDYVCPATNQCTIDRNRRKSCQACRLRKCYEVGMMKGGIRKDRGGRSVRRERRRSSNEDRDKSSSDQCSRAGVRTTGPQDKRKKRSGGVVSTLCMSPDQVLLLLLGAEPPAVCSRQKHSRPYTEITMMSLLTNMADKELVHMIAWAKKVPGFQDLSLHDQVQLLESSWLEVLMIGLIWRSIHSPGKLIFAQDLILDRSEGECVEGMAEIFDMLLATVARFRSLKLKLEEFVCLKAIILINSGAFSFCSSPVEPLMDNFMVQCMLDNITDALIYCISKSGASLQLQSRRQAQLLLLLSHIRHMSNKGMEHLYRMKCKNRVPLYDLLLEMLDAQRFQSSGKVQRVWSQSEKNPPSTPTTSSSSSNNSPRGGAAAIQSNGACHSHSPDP
Method in brief: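 Trans-activation readout: transfected zebrafish ER-Gal4 drives a UAS reporter in human HepG2 liver cells. After 24 h compound exposure (medium containing 3 nM 6-alpha-fluorotestosterone), induced reporter transcripts were quantified by RT-PCR with capillary electrophoresis, relative to DMSO.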

[12] = test system: zebrafish Estrogen Receptor (ESR2A), gene 317734; assay: ATG_zfER2a_XSP1: Attagene TRANS-FACTORIAL Multi-Species (XSP1) HepG2 Assay for zebrafish Estrogen Receptor (ESR2A) (AID 2283778)
Method in brief: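 Reporter transcripts were quantified by RT-PCR, 6-FAM labelling, HpaI digestion and capillary electrophoresis after 24 h dosing. The cells were HepG2 transiently carrying a zebrafish ER2a–Gal4 construct plus multiplexed UAS reporters; medium contained 3 nM 6-alpha-fluorotestosterone.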

[13] = ArunA_NOG_NucleusCount: ArunA Biomedical's Neurite Outgrowth (NOG) Assay for Nucleus Count (AID 2283756)
Method in brief: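 Viable neuron count, from Hoechst nuclei passing size and intensity gates, imaged at 20x on differentiated H9-derived human neurons. Exposure lasted 48 h from seeding; activity was scored relative to DMSO.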

[14] = ACEA_AR_agonist_AUC_viability: ACEA Biosciences xCELLigence Real-Time Cell Analysis on Androgen Receptor Agonism for Viability (AID 2283775);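 also: viability read 80 hours after compound addition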
Method in brief: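 22Rv1 cells; impedance growth kinetics; 8-pt 1:4 dilutions from 100 uM top final, ≤0.5% DMSO; n = 2; 80 h read; AUC viability, loss-of-signal vs DMSO.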

[15] = test system: zebrafish Androgen Receptor (AR), gene 100005148; assay: ATG_zfAR_XSP1: Attagene TRANS-FACTORIAL Multi-Species (XSP1) HepG2 Assay for zebrafish Androgen Receptor (AR) (AID 2283771)
Method in brief: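 Gain-of-signal versus DMSO was measured as reporter transcripts quantified by RT-PCR, fluorescent labelling and capillary electrophoresis after 24 h chemical exposure. The cells were HepG2 expressing a chimeric zebrafish AR-GAL4, co-stimulated with 3 nM 6-alpha-fluorotestosterone.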

Measured: AC50

CO/C=C(/C(=O)OC)c1ccccc1Oc1cc(Oc2ccccc2C#N)ncn1
active: [3] 45.3 µM
inactive: [1] | [2] | [4] | AR (gene 367) | [5]

CCCCOC(=O)c1ccccc1C(=O)OCCCC
inactive: [1] | [7] | [8]
active: [6] 24.6 µM | [3] 66.1 µM | [4] 26.7 µM | [8] 78.3 µM | [5] 50 µM

COP(=S)(OC)Oc1nc(Cl)c(Cl)cc1Cl
active: [1] 3.31 µM | [10] 5.58 µM | [6] 46.6 µM | [2] 61.6 µM | [7] 31 µM | [4] 27.8 µM | [8] 79 µM
inactive: [9] | [11]

CCCC1COC(Cn2cncn2)(c2ccc(Cl)cc2Cl)O1 (centres undefined)
inactive: [11] | [7] | [12] | [4] | AR (gene 367)
active: [9] 14.4 µM | [6] 27.6 µM | [2] 27 µM | [3] 74.8 µM | [8] 92.1 µM | [5] 71.2 µM

CN(C)C(=S)SSC(=S)N(C)C
active: [9] 80.1 µM | [3] 22.6 µM | [8] 91 µM | [5] 50 µM
inactive: AR (gene 367)

CON(C)C(=O)Nc1ccc(Cl)c(Cl)c1
active: [6] 35.9 µM | [2] 29.1 µM | [3] 15.8 µM | [7] 10.4 µM | [4] 27.3 µM
inactive: [9] | [11] | [3] | [12] | [8] | [5]

C=CCC1=C(C)[C@@H](OC(=O)[C@@H]2[C@@H](C=C(C)C)C2(C)C)CC1=O
active: [3] 61.3 µM | [8] 89.8 µM
inactive: [13] | [9] | [5]

C=CCC1=C(C)C(OC(=O)C2C(C=C(C)C)C2(C)C)CC1=O (centres undefined)
inactive: [9] | [8]
active: [3] 52.5 µM | [8] 87.8 µM [middle of 5 runs]

O=C(Nc1ccccc1)Nc1ccnc(Cl)c1
active: [14] 39.1 µM | [3] 30.8 µM | [8] 81.3 µM
inactive: [9]

CCCN(CCC)c1c([N+](=O)[O-])cc(S(N)(=O)=O)cc1[N+](=O)[O-]
inactive: [9] | [15] | [11] | [8]
active: [1] 59.5 µM | [6] 14.2 µM | [2] 11.2 µM | [7] 12.7 µM | [12] 33.4 µM | [4] 16.2 µM | [8] 24 µM and 82.5 µM and 21.4 µM
